A selection: hits, their analogues and other compounds. The true share with any hit is near 11%.
HCV inhibitor: inhibitors of hepatitis C virus infection. Huh7.5.1 HCVcc-Cre infection, luciferase reporter, 44 h. Potency, µM (series often up to 41.8 µM), for inactives: at the highest dose activity change, negative = inhibition, hits mostly inhibitors. 340,000 compounds, 3.4% hits
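1,000 cells/well; 4 h culture; + compound; + HCVcc-Cre (~0.5 moi); 44 h; luciferase substrate, RT 15 min; read 15 sec.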
AMA1 RON2 block: disrupts binding of P. falciparum AMA1 to RON2; AID 720542; AlphaScreen AMA1-biotinylated RON2 peptide binding; Potency, µM (top dose mostly 58.2 µM), for the others: top-dose activity change, negative = inhibition, hits mostly inhibitors; 360,000 compounds, 0.2% hits;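 also: 0% = vehicle wells and -100% = peptide control; nearly all actives have a fitted effect of over 45% in size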
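AMA1 (3D7) with his tag at 25 nM final met compounds first, then biotinylated RON2 peptide at 25 nM; detection used donor plus acceptor beads, 10 µg/mL apiece, read by AlphaScreen after 30 min at room temperature.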
Pf growth 48h: P. falciparum growth inhibition at 48 hours (one generation). 310,000 compounds, 5.9% hits. Potency, µM (titrated, usually from 28.7 µM), for inactives: at the top dose activity change, negative = inhibition, hits mostly inhibitors. AID 504832. P. falciparum luciferase growth in erythrocytes, 48 h
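Luminescence readout; reporter = integrated firefly luciferase in P. falciparum. RBC culture at 2% hematocrit, 0.1% parasitemia final, 37 C/5% CO2; decreased signal taken as growth inhibition.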
Pf growth 96h: inhibits malaria parasite growth, 96 h; P. falciparum luciferase reporter growth, 96 h; Potency, µM (top dose mostly 28.7 µM), inactives show at the top dose activity change, negative = inhibition, usual class: inhibitors; 320,000 compounds, 6.9% hits
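Readout is luminescence from an integrated firefly luciferase in P. falciparum. Red cells, 2% hematocrit and 0.05% parasitemia final, were cultured with compound through two parasite generations (96 hours) at 37 C, 5% CO2.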
* marks the source's active call; other numbers are inactive results; ? = inconclusive; · = no result given; [ ] = dose if it differs, or a comment. Calls follow the shape of the dose curve; as a rule, active = well fitted curve in the direction sought with a large enough effect; inconclusive = small, poorly fitted or top-dose-only effect, or another doubt; inactive = no such curve, though single readings can be large; an effect the other way counts as inactive or inconclusive. Unless noted, % is scaled to controls: 0 for no effect and ±100 for the full control effect; potency is read from the fitted curve at half-maximal effect.

SMILES	HCV inhibitor	AMA1 RON2 block	Pf growth 48h	Pf growth 96h
COc1ccccc1N1CCN(C(=O)c2coc(=O)c(Br)c2)CC1	11.1%	15.6%	?	-29.6%
CC1CCCN(S(=O)(=O)c2ccc(NC(=O)c3cccc(-n4cnnn4)c3)cc2)C1 (centres undefined)	?	-19.7%	11.7µM*	11.5%
O=C(CCl)N1N=C(c2cccs2)CC1c1ccco1 (centres undefined)	?	-0.1%	?	0.9%
Cc1ccc(NS(=O)(=O)c2cccc3nsnc23)cc1	-15.0%	-0.5%	?	-5.1%
C=CCn1c(C(C)NC(=O)CCC)nc2ccccc21 (centres undefined)	11.2µM*	2.7%	-2.9%	120.3%
CCCN(CCC)C(=O)Cn1c(=O)n(CCC(=O)NCCc2ccccc2)c(=O)c2ccccc21	1.4%	15.0%	·	9.28µM*
COc1cccc(NS(=O)(=O)NC(=O)c2c[nH]c3ccccc23)c1	-1.3%	-9.3%	11.7µM*	71.6%
CCN1C(=O)[C@H]2[C@@H](c3ccc(-c4ccc(OC)cc4)cc3)N[C@@](CC(C)C)(C(=O)OC)[C@H]2C1=O	1.7%	0.2%	11.7µM*	11.7µM*
CC(NC(=O)/C(C#N)=C/c1ccc(Cl)c([N+](=O)[O-])c1)c1ccccc1 (centres undefined)	35.5µM*	-2.3%	-22.7%	2.9%
Oc1ccc(CNc2cccc(F)c2F)c2cccnc12	·	·	10.4µM*	?
COc1ccc(NC(=O)C(=O)NCC2CCCN2S(=O)(=O)c2ccc(C)cc2)cc1 (centres undefined)	?	-2.7%	?	?
O=C1c2cccc3cc([N+](=O)[O-])cc(c23)C(=O)N1CCN1CCCC1	1.12µM*	21.7%	9.28µM*	?
COc1cc(C(C(=O)NC2CCCCC2)N(C(=O)Cc2c[nH]c3ccccc23)c2ccccc2C)cc(OC)c1OC (centres undefined)	17.8%	-8.3%[11.6 µM]	13.1µM*	?
Nc1nc2ncccn2c1-c1ccc(C(F)(F)F)cc1	·	102.0%	·	·
CSCCC(NC(=O)c1ccco1)C(=O)NCC1CCCO1 (centres undefined)	12.9%	0.0%	?	-15.8%
c1cncc(-c2nc(-c3ccc4c(c3)OCO4)cs2)c1	?	-1.9%	-30.5%	·
CCCCN(CC)CCNC(=O)c1cc2c(-c3ccccc3F)nn(C)c2s1	?	0.0%	2.08µM*	22.2%
CC1=C(CC/C(C)=N/NC(N)=S)C(C)(C)CCC1	25.1µM*	44.5%	?	-21.6%
COc1cccc(C(NC(C)=O)c2nc(-c3ccncc3)cs2)c1 (centres undefined)	·	-7.0%	·	·
Cc1ccc(C(C(=O)NC2CCCCC2)N(Cc2ccccc2)C(=O)Cc2c[nH]c3ccccc23)o1 (centres undefined)	?	-9.2%	?	?
Cc1ccc(Cl)cc1N1CCN(CC(=O)Nc2ccc(CN3CCCCC3)cc2)CC1	8.91µM*	-3.0%	?	?
O=S(=O)(NCc1cn2ccsc2n1)c1ccc(Oc2ccccc2)cc1	7.94µM*	-7.3%	1.2%	·
C#CCOCCOCCOCCNc1nc(N2CCN(C(=O)C(Cc3cc4ccccc4[nH]3)n3cc(C(N)Cc4ccc(O)cc4)nn3)CC2)nc(N2CCN(C(=O)C(Cc3cc4ccccc4[nH]3)n3cc(C(N)Cc4ccc(O)cc4)nn3)CC2)n1 (centres undefined)	3.5%[8.37 µM]	?	2.33µM*	?
CCCC(=O)c1c(NC(C)C)cc(C)oc1=O	-25.6%	19.0%	?	5.7%
CC(=O)Nc1ccc(NC(=O)C2CCCN2/C=C/C(=O)C(F)(F)F)cc1 (centres undefined)	19.4%	12.4%	35.5%	125.0%
SMILES	HCV inhibitor	AMA1 RON2 block	Pf growth 48h	Pf growth 96h
CC1(C)CC(=O)C(C=NCC(O)c2ccccc2)=C(O)C1 (centres undefined)	8.0%	-3.4%	5.4%	7.38µM*
O=C1C2C3C=CC(C4CC34)C2C(=O)N1/N=C/c1ccc([N+](=O)[O-])o1 (centres undefined)	11.2µM*	0.0%	-38.2%	-30.1%
Cc1ccccc1C(=O)Nc1c(C(=O)N(CCN(C)C)Cc2ccco2)oc2ccccc12	?	-5.2%	?	42.8%
C[C@H]1CC[C@H]2C(=O)N3[C@H](c4ccccc4Br)[C@@H](C)CC[C@H]3C(=O)N2[C@@H]1c1ccccc1Br	-13.1%[8.37 µM]	·	?	5.22µM*
CCC(=O)[C@@]1(C)[C@H](C)C[C@@H]2[C@@H]3CCC4=CC(=O)C=C[C@@]4(C)[C@H]3[C@H](O)C[C@]21C	·	·	2.56µM*	2.56µM*
CN(C(=O)COC(=O)CNC(=O)c1sc2ccccc2c1Cl)c1ccccc1	5.6%	-1.9%	-11.6%	1.6%
CCCc1cc(C(=O)NC(C)C2CCCO2)cs1 (centres undefined)	2.6%	-14.4%	111.7%	21.9%
COc1ccc(-c2csc(NC(=O)CSCc3c(C)noc3C)n2)c(OC)c1	?	?	?	10.4µM*
CSc1ccc(/C=C/C(=O)Nc2ccccc2)cc1	-28.2%	-9.5%	127.3%	-105.0%
COc1cc2c(cc1OC)C(C)N(C(=O)c1cc3n(n1)C(C(F)(F)F)CC(c1ccco1)N3)CC2 (centres undefined)	?	?	6.57µM*	·
O=[N+]([O-])c1ccccc1S(=O)(=O)N/C(=N/S(=O)(=O)c1ccccc1)c1ccccc1	-1.2%	9.7%	·	·
CC(=O)OC(/C(O)=C(\C#N)c1nc2ccccc2[nH]1)c1ccccc1 (centres undefined)	-18.1%	25.5%	?	9.28µM*
CCOc1ccc(-c2nonc2NC(=O)c2ccco2)cc1	4.9%	-5.8%	0.3%	10.4µM*
NC(=O)c1cc([N+](=O)[O-])c(Cl)cc1NCc1ccccn1	?	75.6%	?	72.9%
O=C(NCc1ccc2c(c1)OCO2)c1ccc(S(=O)(=O)N2CCCCC2)cc1	-22.0%	-2.4%	-7.2%	·
CC(=O)Nc1ccc(NC(=O)CSc2nnc(C)c(=O)[nH]2)cc1	15.6%	5.8%	12.1%	57.8%
CC1CCCCC1NC(=S)Nc1ccc(SC(F)F)cc1 (centres undefined)	11.2µM*	-7.7%	-77.0%	·
Cc1ccc(S(=O)(=O)N2CCN(CC(=O)N(CC(C)C)c3c(N)n(CC(C)C)c(=O)[nH]c3=O)CC2)c(C)c1	-0.3%	16.8%	?	4.15µM*
CC(=O)Nc1ccc(S(=O)(=O)NC(C)C(=O)NCCc2ccc(F)cc2)cc1 (centres undefined)	9.5%	12.9%	7.0%	0.4%

Bioassay records from PubChem.
